GPR151 ag: activators of human GPR151; AID 1508602; hit rate 1% among 650,000; PathHunter beta-arrestin GPR151 cells, luminescence; Q8TDV0; activation, % at 11.2 µM; in the data active = activation above about 4.9%;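 note: 0% = median of compound wells and 100% = cells with positive control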
FBW7 activator: activators of human E3 ligase FBW7 | AID 1259310 | normalized activity (activation), % at 26.1 µM | Q969H0 | AlphaScreen FBW7–phospho-cyclin E peptide binding, activator screen | hit rate 0.13% among 650,000; in the data active = normalized activity above about 1.9%;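 note: purified mutant Fbw7 with reduced substrate affinity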
MITF inh: blocks human microphthalmia-associated transcription factor; O75030; AlphaScreen MITF homodimerization, bead proximity signal; inhibition, % at 2.6 µM; hit rate 0.91% among 650,000; AID 1259374; in the data active = inhibition above about 50%;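 note: 0% = vehicle wells with protein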
Target sequence (O75030 whole entry, looked up): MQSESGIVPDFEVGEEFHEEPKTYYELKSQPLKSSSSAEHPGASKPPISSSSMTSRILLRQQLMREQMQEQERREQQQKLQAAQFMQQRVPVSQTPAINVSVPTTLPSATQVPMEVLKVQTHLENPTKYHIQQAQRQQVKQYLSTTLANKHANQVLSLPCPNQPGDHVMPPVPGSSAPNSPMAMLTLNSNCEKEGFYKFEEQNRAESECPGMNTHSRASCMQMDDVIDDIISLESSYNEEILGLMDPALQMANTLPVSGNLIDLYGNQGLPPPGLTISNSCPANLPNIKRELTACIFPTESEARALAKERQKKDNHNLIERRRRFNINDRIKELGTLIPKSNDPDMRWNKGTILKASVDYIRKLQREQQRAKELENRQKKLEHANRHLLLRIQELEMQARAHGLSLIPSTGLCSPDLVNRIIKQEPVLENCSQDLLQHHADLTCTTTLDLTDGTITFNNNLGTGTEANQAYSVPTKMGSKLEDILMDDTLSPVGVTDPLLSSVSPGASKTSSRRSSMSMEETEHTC
TEAD-YAP block: TEAD-YAP interaction inhibition; HEK-TIYL cells, TEAD-Gal4/YAP UAS-luciferase luminescence; inhibition, % at 9.12 µM; hit rate 1.4% among 640,000; AID 1259422; in the data active = inhibition above about 32%;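 note: 0% = median of test compound wells and 100% = reference inhibitor wells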
GPR151 confirm: human GPR151 activation, confirmation screen | activation, % at 11.2 µM | 6,700 tested, under 10 active | GPR151 PathHunter beta-arrestin cells, luminescence, 90 min; % of EA-reagent control over plate median | shares compounds with GPR151 ag;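 active = mean percent activation across replicates above the confirmation screen cutoff of 4.91%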
GPR119 counter: activates human GPR119 in a GPR151 counter-screen; shares compounds with GPR151 ag; GPR119 PathHunter beta-arrestin cells, luminescence, 90 min; 0 = compound-well median, 100 = enzyme-acceptor control; activation, % at 11.2 µM; hit rate 0.3% among 6,700;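 active = mean percent activation in the counterscreen above 29.09%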;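 note: counterscreen on off-target GPR119 to flag nonselective hits from the GPR151 activator screen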
* hit, by the source's call; x = no result shown; ! = not confirmed by another sample. A selection: hits, their analogues and other compounds. The true share with any hit is near 3.4%.

SMILES	GPR151 ag	FBW7 activator	MITF inh	TEAD-YAP block	GPR151 confirm	GPR119 counter
Oc1oc(-c2ccccc2Br)nc1C=Nc1ccccc1Cl	5.0*	-0.1	-6.9	3.2	0.1	2.9
Cc1cccc(C(=O)Nc2cccc(C(=O)Nc3cccc(Br)c3)c2)c1	1.2	0.2	16.5	0.6	x	x
COc1cc(N(C)C)c([N+](=O)[O-])cc1C(=O)NCCN1CCN(c2ccccc2)CC1	5.8*	0.5	8.3	2.7	0.6	-1.1
O=C(O)/C=C/c1cn(-c2ccccc2)nc1-c1cccc([N+](=O)[O-])c1	5.3*	0.1	14.6	13.5	-1.0	-12.3
COc1cc(/C=N\NC(=O)COc2ccc(-c3ccccc3)cc2)ccc1OCC#N	-1.9	0.6	23.0	-2.2	x	x
C=CCNCCC1CCC(=O)N1Cc1cn2c(C)csc2n1 (centres undefined)	12.3*	0.9	22.1	-7.0	0.2	6.8
O=C1N[C@@H](Cc2c[nH]c3ccccc23)C(=O)N2CCN(C(=O)c3ccc(F)cc3)C[C@H]12	6.4*	0.1	15.8	-1.7	0.7	8.1
CC(=O)Nc1cccc(-c2cnc3ccc(NC4CCOCC4)nn23)c1	4.9*	-0.1	-7.6	7.6	0.0	1.3
CCN(CC)C(=O)C1CCCN(c2nc3ncnc(Nc4ccc(Oc5ccccc5)cc4)c3[nH]2)C1 (centres undefined)	5.8*	-0.1	7.1	5.6	0.8	6.6
CCn1c(=O)c2c(nc3n(Cc4ccco4)c(C)c(C)n23)n(C)c1=O	1.2	0.0	11.7	-1.0	x	x
O=C(Cn1ccc([N+](=O)[O-])n1)NCc1cccnc1	8.9*	0.0	3.7	14.1	-1.2	-6.4
CCN(CC)c1ccc(C(=O)O)cc1	1.3	0.4	4.1	-8.2	x	x
COC(=O)c1c(NC(=O)c2cc(-c3ccc(CC(C)C)cc3)nc3ccccc23)sc(C)c1-c1ccccc1	5.1*	1.0	14.4	3.8	2.0	17.2
Cc1cccc(-n2cnc3cc(C(=O)NCc4ccc5c(c4)OCO5)ccc32)c1	7.0*	0.0	14.9	4.5	-0.9	-6.6
CCOC(=O)C(C)(C)Sc1nc(-c2cccs2)nc2c1c(=O)n(C)c(=O)n2C	-1.5	-0.1	1.7	1.3	x	x
O=[N+]([O-])c1ccccc1S(=O)(=O)NCCc1c[nH]c2ccccc12	-0.4	0.0	11.0	-0.1	x	x
N#Cc1cc([N+](=O)[O-])ccc1NC(=O)COC(=O)C1CC1	1.3	-0.1	8.7	3.3	x	x
COc1cccc(C(=O)O/N=C(\N)c2cccnc2)c1	-3.8	0.0	8.7	-41.5	x	x
COCCN(Cc1nc(-c2cnccn2)no1)C(C)C	-1.5	0.0	4.2	2.5	x	x
Cc1ccccc1-n1c(=O)cc(NCCCn2ccnc2)[nH]c1=O	13.6*	-0.3	8.5	0.2	0.6	3.5
CN1CCN(C(=O)C(C(=O)c2cccc([N+](=O)[O-])c2)n2ccccc2=O)CC1 (centres undefined)	0.0	0.1	-6.1	10.3	x	x
Cc1nnc(NC(=O)c2cccn(OCc3ccc(F)cc3)c2=O)s1	0.6	-0.6	-16.1	13.2	x	x
CCN1CCN(c2cc(C)c3cc(NC(=O)Cc4ccc([N+](=O)[O-])cc4)ccc3n2)CC1	-0.2	-0.2	-4.5	-5.3	x	x
Nc1ncnc(NCCNc2cccc3ccccc23)c1[N+](=O)[O-]	-1.0	0.2	10.4	-67.0	x	x
COc1ccc(COC(=O)C2=C(C)NC3=C(C(=O)CCC3)C2c2ccc(OC)c(O)c2)cc1 (centres undefined)	5.0*!	1.2	11.1	0.4	1.1	3.5
SMILES	GPR151 ag	FBW7 activator	MITF inh	TEAD-YAP block	GPR151 confirm	GPR119 counter
CC(C)C(NC(=O)COc1ccc(Oc2ccccc2)cc1)C(=O)O (centres undefined)	0.0	0.1	-5.2	-9.9	x	x
CCN(CC)C(=O)Cn1c(=O)n(-c2ccc(C)cc2)c(=O)c2oc3ccccc3c21	5.2*	-0.1	16.4	12.4	-0.5	-3.0
CCOc1cc(CN2CCN(S(=O)(=O)CC)CC2)ccc1OC	0.1	0.0	34.8	3.0	x	x
O=C(c1ncoc1-c1cccs1)N1CCN(c2ccccc2F)CC1	5.1*	0.0	-3.4	-21.0	0.5	2.1
COc1ccc(Nc2nc(N)nc(CN3C(=O)c4ccccc4C3=O)n2)cc1	6.9*	-0.3	3.1	0.0	0.1	-2.2
COc1ccc(CN2CCN(Cc3cccc(F)c3)CC2)c(OC)c1OC	0.6	-0.1	47.0	6.0	x	x
COC(=O)c1ccccc1NC(=O)c1ccc(Cl)c(Cl)c1	5.1*	0.0	-4.3	12.1	0.1	-4.2
O=C(O)CN(CCN(CC(=O)O)CC(=O)O)CCN(CC(=O)O)CC(=O)O	8.1*!	-0.1	40.6	5.8	0.5	9.7
O=C(Nc1ccc2c(c1)C(=O)NCCO2)c1ccc(Cl)cc1	0.3	-0.2	-15.8	-77.0	x	x
c1ccc(Cc2nnc3sc(-c4ccco4)nn23)cc1	3.5	-0.1	0.9	-15.7	x	x
Cc1ccc(NC(=O)CCN2CCOCC2)cc1Br	-0.5	0.1	26.7	-9.2	x	x
COc1ccc(-n2c(SCC(=O)NCc3cccs3)nnc2-c2cccnc2)cc1	0.0	0.2	4.7	1.6	x	x
OC1(c2cccc(F)c2)CCN(Cc2ccncc2)CC1	6.1*	0.8	19.7	-14.6	0.9	16.7
COCCCNc1nccn2c(-c3ccccc3CO)cnc12	-1.4	-0.1	-8.6	-47.7	x	x
C#CCOc1ccc(Cl)cc1C1C2=C(CC(C)(C)CC2=O)N(C)C2=C1C(=O)CC(C)(C)C2	5.1*	0.1	2.6	2.0	0.8	10.0
O=S(=O)(c1ccc(N2CCCC(C(F)(F)F)C2)nc1)N1CCCC1 (centres undefined)	5.8*	0.0	-1.5	-3.7	0.4	3.0
Cc1ccc(C(=O)O)cc1NC(=O)c1cccc(C(=O)Nc2cc(C(=O)O)ccc2C)c1	-1.0	0.8	13.6	1.4	x	x
CN(C)CC(C)(C)C1OCC2(CO1)COC(C(C)(C)CN(C)C)OC2 (centres undefined)	6.9*	-0.1	12.7	12.9	0.0	-2.5
CC1CCN(Cc2ccc(-c3nnn(CC(=O)Nc4ccccc4F)n3)cc2)CC1	-0.7	-0.1	10.5	11.7	x	x
CC12CCC(C(=O)NCCN3CCOCC3)(OC1=O)C2(C)C (centres undefined)	5.9*	0.3	13.2	-13.1	-0.1	-5.3
CC(C)c1ccc(NC(=O)c2cc(S(=O)(=O)NCCc3ccccc3)ccc2F)cc1	5.8*	-0.2	4.2	12.5	-1.2	-12.0
COc1ccc(CCNC(=O)Cn2cncc(C)c2=O)cc1	-0.7	0.0	4.7	8.7	x	x
Cc1ccc(N/C=C/C(=O)c2cccs2)cc1C	9.6*	1.1	6.9	-24.1	-2.3	-19.7
CC(=O)Nc1ccc(-n2c(C)cc(C=C3C(=O)N(C)C(=O)N(C)C3=O)c2C)cc1	0.6	-0.5	-1.2	0.9	x	x
CCOC(=O)C1=C(C)N=c2s/c(=C\c3ccc(OCc4ccccc4)c(OC)c3)c(=O)n2C1c1ccccc1 (centres undefined)	2.6	0.0	27.1	1.2	x	x
CCCNC(=O)c1cc(Nc2cccc(N(C)C)c2)nc2ccccc12	-1.6	-0.1	-6.8	3.6	x	x
COc1ccc(C2CC(c3cccs3)=NN2C(=O)CSc2nnc(CNC(=O)c3cccc(OC)c3)n2-c2ccccc2)cc1 (centres undefined)	5.8*	-0.1	-9.4	1.6	1.4	0.7
CN1CCN(CC(=O)N/N=C\c2ccccc2O)CC1	0.2	-0.1	-1.2	6.1	x	x
Cc1cc(NC(=O)C(C)(C)C)ccc1Br	2.0	0.0	-7.4	-0.5	x	x
